Source: PubChem BioAssay (several laboratories)
PKD1 kinase inh – PKD1 (human) kinase inhibition; Q15139; PKD1 kinase fluorescence polarization assay; inhibition, % (no concentration beside the values); 200,000 compounds, 0.056% hits; AID 797; in the data active means inhibition above about 50%
WT yeast gro inh – growth inhibition of WT yeast, mitochondrial fusion screen. inhibition, % at 10 µM. mitochondrial fusion phenotypic screen, WT strain. 190,000 compounds, 2.1% hits; in the data active means inhibition above about 58%; tested in S. cerevisiae
L929 necroptosis – blocks zVAD induced death of L929 cells | L929 zVAD necroptosis rescue, ATP luminescence, 24 h; with zVAD 60 µM | viability rescue, % at 10 µM | 220,000 compounds, 0.38% hits | AID 1377;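 active means activation, scaled between plate controls, above about 75%, limit read from the data; inactive means activation under that limit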;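 further: 0% = zVAD with DMSO and 100% = DMSO alone without zVAD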
Redox H2O2 prof – compounds producing H2O2 with reducing agent – biochemical, NIH compound library profiling, artefact control for MLSCN library redox annotation, primary screen; DTT-dependent redox cycling H2O2, phenol red/HRP absorbance; 100% = 100 µM peroxide control, 0% = buffer; activation, % at 10 µM; 200,000 compounds, 0.03% hits;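 active means activation of at least 50% relative to the plate's high and low controls in the primary single-dose screen; inactive means activation below 50%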;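 further: compound incubated with DTT at 0.8 mM final as the reducing agent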
PERK inhibitor – blocks human PERK kinase; Q9NZJ5; CHO PERK-DD fusion, SEAP luminescence translation reporter; inhibition, % at 5.6 µM; 220,000 compounds, 0.17% hits; AID 1416;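 active means inhibition above the mean inhibition of all tested compounds plus 3 SD, set separately per screening campaign, cut at about 2.9% in these data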;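 further: PERK kinase domain activated by AP20187 dimerizer at 100 nM; 0% = DMSO with dimerizer and 100% = rapamycin at 8.4 µM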
TNF necrop inh – blocks TNF-alpha induced death of Jurkat FADD-/- cells | Jurkat FADD-/- TNF necroptosis rescue, ATP luminescence, 24 h; 0 = TNF only, 100 = no-TNF cells | activation (protection from cell death), % at 10 µM | 220,000 compounds, 0.068% hits | AID 463075;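 active means activation, meaning protection from cell death, of at least 50% relative to plate controls; inactive means activation below 50%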;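 further: necroptosis triggered by 40 ng/mL TNF-alpha added together with compound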
* = called active by the depositor; . = no result shown. An excerpt weighted towards active compounds, which were near 2.4% of everything screened.

SMILES	PKD1 kinase inh	WT yeast gro inh	L929 necroptosis	Redox H2O2 prof	PERK inhibitor	TNF necrop inh
O=C(O)CCCC(=O)N1N=C(c2ccccc2)CC1c1cccs1 (stereo not drawn)	.	.	-1	.	0	2
CC(C)Cc1nc(N2CCN(C(=O)c3ccccc3)CC2)c(C#N)c2c1CCC2	0	73*	0	1	0	-1
CCCCc1ccc(NC(=S)NCc2ccc(OC)cc2)cc1	10	72*	0	0	1	-7
S=c1[nH]nc(-c2ccco2)n1/N=C/c1cccc(Cl)c1	.	.	1	.	2	1
COc1ccccc1N1CCN(C(=O)CCCn2nc(C)c([N+](=O)[O-])c2C)CC1	4	-4	0	0	-1	0
Cc1nc(-c2ccc(Cl)cc2)sc1C1(C)CC(c2cccc(F)c2)=NO1 (stereo not drawn)	.	.	0	.	.	1
CCOC(=O)c1c(NC(NC(=O)C(C)C)C(Cl)(Cl)Cl)sc2c1CCC2 (stereo not drawn)	1	66*	1	-1	-1	3
O=C(O)CC(NC(=O)C1c2ccccc2Oc2ccccc21)c1ccc(Cl)cc1 (stereo not drawn)	-10	2	1	0	1	2
CCOC(=O)C1CCN(C(=O)Cc2ccc(OC)c(OC)c2)CC1	0	72*	1	1	-1	-1
OC1CCCN(c2c3c(nc4cc(-c5cccc(Cl)c5)nn24)CCC3)C1 (stereo not drawn)	-2	67*	0	0	-1	-4
Cc1cc(C)c(NC(=O)CS(=O)CC(=O)Nc2ccc(F)cc2F)c(C)c1 (stereo not drawn)	.	.	0	.	1	0
O=C(COC(=O)c1ccc([N+](=O)[O-])s1)Nc1ccc(Cl)cn1	-11	-14	.	0	0	1
Cc1ccc(NC(=S)N=Nc2c(O)n(C)c3ccc(S(=O)(=O)N4CCOCC4)cc23)cc1C	-22	51	.	1	-1	-5
COCCNC(=O)CC(NS(=O)(=O)c1ccc(C)cc1)c1ccco1 (stereo not drawn)	-11	73*	0	0	1	-11
CC1C/C(=C/c2cccn2C)C(=O)/C(=C/c2cccn2C)C1 (stereo not drawn)	-14	1	1	1	0	-6
CNC(=O)COC(=O)c1cc(-c2ccccc2)nn1-c1ccccc1	-7	5	2	-1	0	0
O=C(CNc1cccc2ccccc12)N/N=C/C(Br)=C/c1ccccc1	1	72*	0	4	1	-3
COc1ccc(C2CN=NC2C(=O)c2ccccc2)cc1 (stereo not drawn)	.	.	0	.	0	79*
COc1ccc2cc(/C=C3\SC(=S)NC3=O)c(N3CCOCC3)nc2c1	-7	72*	3	0	0	0
Cc1cc(C)cc(NC(=S)Nc2ccc(Cl)c(Cl)c2)c1	0	65	1	0	0	-5
O=C1CC(N2CCN(c3ccccc3F)CC2)C(=O)N1c1ccc(F)cc1 (stereo not drawn)	3	.	0	0	0	0
CC(C)NC(=S)N/N=C/C1=CCC2CC1C2(C)C (stereo not drawn)	-6	73*	1	3	0	-2
Cc1ccc(-c2nnc(SCC(=O)N3CC(C)CC(C)C3)o2)cc1C (stereo not drawn)	3	7	10	0	0	3
O=C(Nc1ncc(Cl)cc1Cl)c1c(F)cccc1Cl	3	-22	0	-2	0	-1
Cc1nc2ccc(NS(=O)(=O)c3c(C)c(C)cc(C)c3C)cc2s1	9	15	0	0	-1	-13
SMILES	PKD1 kinase inh	WT yeast gro inh	L929 necroptosis	Redox H2O2 prof	PERK inhibitor	TNF necrop inh
O=C(NCCCCc1ccccc1)C1CC(c2ccc(C(F)(F)F)cc2)=NO1 (stereo not drawn)	.	.	0	.	.	0
CN(C)CCN(C(=O)c1ccccc1Cl)c1nc2c(Cl)cccc2s1	-7	11	0	0	1	3
Cc1cccc2sc(NC(=O)c3ccc(NS(=O)(=O)c4cccs4)cc3)nc12	-14	67*	2	0	0	5
O=C(Cn1nnc(-c2cccs2)n1)Nc1ccccc1C(F)(F)F	-2	-4	1	0	0	2
CC(C)(C)C1CCc2c(sc(NC(=O)c3cccs3)c2C(=O)N2CCCCC2)C1 (stereo not drawn)	1	62*	1	1	-2	-1
CC(=O)Nc1ccc(Sc2ncccc2C(=O)Nc2cc(Cl)cc(Cl)c2)cn1	-11	-23	89*	2	1	-6
O=C(COc1ccccc1)NCC(=O)Nc1cccc(S(=O)(=O)NC2=NCCC2)c1	-10	1	1	0	1	1
Cc1cccc(Nc2nc(NCc3ccco3)c3ccccc3n2)c1	19	98*	2	1	-1	-1
O=C(NC1CCCCC1)c1sc(=S)n2c1[nH]c(=O)c1ccccc12	6	64*	0	1	0	-2
Cc1ccc(NC(=O)COc2ccccc2C=O)cc1Cl	3	4	2	1	0	-1
O=[N+]([O-])c1ccc(C2NS(=O)(=O)N=C3CCCCCN32)cc1 (stereo not drawn)	.	.	0	.	3.6*	-4
CCc1ccc2c(c1)C(c1ccc(N3CCOCC3)cc1)=NNC(c1ccncc1)=N2	4	68*	0	-2	0	0
COc1ccc(-c2[nH]c(-c3ccc4c(c3)OCO4)nc2-c2ccccc2)cc1	0	71*	0	-6	-1	-10
Cc1[nH][nH]c(=O)c1C(c1c(C)[nH][nH]c1=O)c1cn(Cc2ccc(Cl)c(Cl)c2)c2ccccc12	10	71*	-1	0	0	-11
COc1ccc(-n2nnnc2S(=O)(=O)CC(=O)N2CCCCC2)cc1	-5	-4	79*	-1	0	-16
CC(C)Cc1cc(C(=O)N2CCN(C(c3ccccc3)c3ccccc3)CC2)no1	12	59*	0	-1	1	1
CSCCNC(=O)Nc1c(-c2c(Cl)cccc2Cl)noc1C	.	.	0	.	1	1
CCN(CC)c1ncnc2scc(C3COc4ccccc4O3)c12 (stereo not drawn)	-4	85*	0	2	0	-1
COc1ccc(/C=C/C(=O)N[C@@H](C)C(=O)O)cc1	-6	-8	1	0	3.4*	1
CCCCOc1ncnc2c1[nH]c1ccc(C)cc12	.	.	1	.	0	-19
CCC(C(=O)Nc1c[nH]c(=O)[nH]c1=O)c1ccccc1 (stereo not drawn)	7	-2	-1	0	1	1
COc1cc2[nH]c(=O)n(CCC(=O)N3CCC(N4CCCCC4)CC3)c(=O)c2cc1OC	14	71*	0	-5	1	-2
COc1ccccc1C1(CCNS(=O)(=O)c2ccc(C)cc2)CCOC(C(C)C)C1 (stereo not drawn)	8	59*	1	1	0	-1
